Results published in PMC5540273 (PLoS ONE, 2017).

Assays:
Conditions in all cases: concentration: 1 μM, replicates: in singlicate; n = 1
[1] = system: MAP4K2
[2] = system: MAP4K3
[3] = system: MAP4K4
[4] = system: MAP4K5
[5] = system: MAPKAPK2
[6] = system: MAPKAPK5
[7] = system: MARK1
[8] = system: MARK2
[9] = system: MARK3
[10] = system: MARK4
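Also: KINOMEscan kinase panel screen.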

SMILES	%Inh [1] [%]	%Inh [2] [%]	%Inh [3] [%]	%Inh [4] [%]	%Inh [5] [%]	%Inh [6] [%]	%Inh [7] [%]	%Inh [8] [%]	%Inh [9] [%]	%Inh [10] [%]
Cc1ccccc1Cn1ccn2c(=O)cc(N3CCOCC3)nc12 [GSK2269905]	0	0	0	0	19	0	99.2	0	0	96.6
CCn1c(-c2ccccc2)nc2cnccc21 [SB-733416]	0	9	18	8	34	0	13	0	10	26
COc1ccc2cc(-c3nc(-c4ccccc4C(C)C)[nH]c3-c3ccncc3)ccc2c1 [SB-660566]	0	0	31	3	16	0	7	0	0	3
COC(=O)C(Cc1ccccc1)NC(=O)NC1CCN(c2ccnc(Nc3ccc(F)cc3)n2)C1 (stereo not shown) [GSK1379714]	0	0	9	3	21	0	0	8	0	4
CC(C)c1cc(-c2ccc3c(N)n[nH]c3c2)nc(N)n1 [GSK2250882]	0	0	1	0	23	0	0	9	0	0
CC[C@@H]1CO[C@H](C(=O)Nc2ccccc2)CN1c1cc(-c2ccc3c(N)n[nH]c3c2)nc(NC)n1 [GSK2376236]	0	0	0	0	0	0	0	5	0	0
CS(=O)(=O)Cc1ccc(Nc2nccc(-c3c(-c4cccc(NC(=O)C5CCCCC5)c4)nn4ncccc34)n2)cc1 [GSK350559]	36	0	0	10	0	39	37	0	0	5
Cc1c(Cn2c(C)c(C)n3c(=O)cc(N4CCOCC4)nc23)cccc1C(F)(F)F [GSK2328680]	0	0	0	0	16	0	0	0	19	0
CCCCc1nn2ncccc2c1-c1ccnc(NC2CC2)n1 [GW684374]	0	0	0	0	0	0	0	0	0	0
O=C1NC(=O)C(c2ccc(Cl)cc2)=C1Nc1ccc(O)cc1 [SB-340867]	0	0	0	0	8	0	0	1	20	0
COc1cc2ncnc(Nc3cccc(Br)c3)c2cc1OC.Cl [GI230329]	0	0	0	0	0	0	0	0	0	5
COc1cccc(CNC(=O)NC2CCN(c3ccnc(Nc4ccc(F)cc4)n3)C2)c1 (stereo not shown) [GSK1379723]	0	8	2	1	16	0	0	0	0	0
O=C1NC(=O)C(c2ccc(Cl)cc2)=C1Nc1cccc(Cl)c1 [SB-317651]	6	1	0	0	0	0	0	13	6	0
c1ccc(-c2ccnc3[nH]ccc23)cc1 [SB-693578]	32	22	0	0	26	0	100	0	0	62
COc1ccc(Nc2nccc(-c3ccc(NC(=O)c4cc5cc(F)ccc5[nH]4)cc3)n2)cc1 [GSK1229496]	0	0	0	0	0	0	0	0	0	0
Cn1cnc2c(N)ncnc21 [SKF-97623]	0	14	0	13	25	0	0	0	0	0
CS(=O)(=O)CCNCc1nc(-c2ccc3ncnc(Nc4ccc5c(cnn5Cc5ccccc5)c4)c3c2)cs1.Cl.Cl [GW569716]	0	9	0	0	19	0	0	0	0	0
Fc1ccc(-c2nc3n(c2-c2ccncc2)CCS3)cc1 [GI98581]	0	0	26	11	1	0	0	0	0	12
Cc1ccc(NC(=O)Nc2ccccc2)cc1-c1ccc(C(=O)Nc2ccncc2)cc1 [GSK1398471]	0	2	1	0	1	0	0	1	45	0
FC(F)(F)c1ccccc1-c1cc(-c2c[nH]nc2-c2ccccn2)ccn1 [GW679396]	0	0	10	3	0	8	0	0	0	12
CNc1cc(-c2ccc3c(N)n[nH]c3c2)nc(N)n1 [GSK2224810]	22	20	0	0	49	0	0	7	0	0
CC(C)c1ccc(O)cc1Nc1ccnc2ccc(C(F)(F)F)cc12 [GW482059]	0	0	26	37	16	0	0	0	0	6
O=C(Nc1n[nH]c2nc(-c3cccs3)c(Br)cc12)C1CC1 [SB-735297]	0	0	0	0	0	10	1	0	20	6

SMILES	%Inh [1] [%]	%Inh [2] [%]	%Inh [3] [%]	%Inh [4] [%]	%Inh [5] [%]	%Inh [6] [%]	%Inh [7] [%]	%Inh [8] [%]	%Inh [9] [%]	%Inh [10] [%]
Nc1cccc(-c2ccc3c(N)n[nH]c3c2)n1 [GSK2192730]	59	0	0	0	0	0	0	10	0	0
O=C(Nc1n[nH]c2cc(-c3ccsc3)ccc12)C1CC1 [SB-732932]	25	0	18	2	0	24	0	24	0	12
COc1ccc(CSc2nnc(-c3ccc4nccn4c3)o2)cc1C(F)(F)F	37	16	7	3	33	27	10	44	0	6
O=c1cc(N2CCOCC2)nc2n(Cc3cccc(Cl)c3Cl)c3ccccc3n12 [GSK2299009]	0	0	0	0	32	0	7	0	0	23
CC(=O)c1c(C)c2cnc(Nc3ccc(N4CCNCC4)cn3)nc2n(C2CCCC2)c1=O	0	17	0	0	0	0	6	0	0	13
CNc1nc(-c2ccc3c(N)n[nH]c3c2)cc(N2C[C@@H](C(=O)NC3CCCCC3)OC[C@H]2C)n1 [GSK2375584]	0	0	15	9	17	2	10	0	0	18
CNC(=O)c1ccc(C)c(-n2c(C)cc(OCc3ccc(F)cc3F)c(Br)c2=O)c1	0	0	0	0	0	0	0	1	0	0
Cc1ccc(NC(=O)Nc2ccc(Cl)c(C(F)(F)F)c2)cc1-c1ccc(C(=O)Nc2ccncc2)cc1 [GSK1398470]	0	8	29	12	7	0	0	13	8	0
Cc1ccccc1-c1cc(-c2c[nH]nc2-c2ccccn2)ccn1 [GW680061]	0	0	0	0	24	0	0	0	0	0
CNCc1ccc2nc(NC(=O)c3ccc(C(C)(C)C)cc3)cn2c1	22	0	0	0	0	5	0	0	9	4
CC(=O)c1cccc(NC(=O)NC2CCN(c3ccnc(Nc4ccc(F)cc4)n3)C2)c1 (stereo not shown) [GSK1379710]	11	8	13	16	16	0	0	0	16	0
COc1cccc(NC(=O)Nc2ccc(C)c(-c3ccc(C(=O)Nc4ccncc4)cc3)c2)c1 [GSK1398474]	0	0	24	16	5	0	94.1	18	0	20
COc1ccc(Nc2nccc(N3CCC(NC(=O)C(C)c4ccc(Cl)cc4)CC3)n2)cc1 (stereo not shown) [GSK1379812]	0	0	3	0	6	0	15	19	0	22
Cc1cnc(N)c(/C=C/c2cncc(C(=O)NCCc3ccc(Cl)cc3Cl)c2)c1.Cl [GSK190937]	4	0	17	18			0	6	0	0
Cc1ccc(NC(=O)Nc2ccc(Cl)cc2)cc1-c1ccc(C(=O)Nc2ccncc2)cc1 [GSK1398472]	0	0	5	6	19	0	0	0	0	1
COc1ccc(CSc2nnc(-c3ccc4c(c3)CCO4)o2)cc1	0	0	0	0	0	0	0	21	0	0
CN1c2ccc(-c3ccc(C(N)=O)cc3)cc2-c2[nH]ncc2S1(=O)=O	1	6	29	23	0	0	14	0	0	27
COc1nccc(-c2c(-c3ccc(F)cc3)ncn2CCCN2CCOCC2)n1 [SB-282852]	0	0	0	0	5	0	0	7	24	0
CCc1ccc(-c2ccc3c(c2)-c2n[nH]cc2S(=O)(=O)N3C)cc1	0	15	15	12	0	0	0	0	0	0
Cn1cncc1C(=O)NC1CCN(c2ccnc(Nc3ccc(F)cc3)n2)C1 (stereo not shown) [GSK1379717]	0	0	7	30	4	0	0	0	0	0
Cc1ccc(NC(=O)c2ccc(Cl)cc2)cc1-c1ccc(C(=O)Nc2ccncc2)cc1 [GSK1398467]	0	0	13	3	24	0	36	80	0	0
CSc1ccc(-c2nc3n(c2-c2ccncc2)CCC3)cc1 [SKF-105561]	0	0	1	0	10	22	0	16	0	0
Cc1ccc(NC(=O)Nc2ccccc2F)cc1-c1ccc(C(=O)Nc2ccncc2)cc1 [GSK1398477]	0	21	29	27	37	0	8	5	0	19

SMILES	%Inh [1] [%]	%Inh [2] [%]	%Inh [3] [%]	%Inh [4] [%]	%Inh [5] [%]	%Inh [6] [%]	%Inh [7] [%]	%Inh [8] [%]	%Inh [9] [%]	%Inh [10] [%]
CNc1nc(-c2ccc3c(N)n[nH]c3c2)cc(N2C[C@@H](C(=O)Nc3ccccc3)CC[C@H]2C)n1 [GSK2298859]	0	0	6	0	0	0	0	0	0	11
COc1ccc(-c2coc3ccc(-c4nnc(C)o4)cc23)cc1	0	0	0	0	0	0	100	30	0	100
COC(=O)C(NC(=O)NC1CCN(c2ccnc(Nc3ccc(F)cc3)n2)C1)c1ccccc1 (stereo not shown) [GSK1379712]	0	0	1	2	18	6	0	7	1	8
COc1ccc(CSc2nnc(-c3ccc4ncsc4c3)o2)cc1C(F)(F)F	0	0	0	0	0	0	0	24	0	2
COc1ccc(Nc2nccc(N3CCC(NC(=O)c4cc5ccccc5s4)C3)n2)cc1 (stereo not shown) [GSK1379738]	0	2	0	0	0	0	0	0	3	0
Fc1ccc(-c2nn3cccc(F)c3c2-c2ccncc2)cc1 [GW475620]	0	10	47	24	29	0	1	0	0	4
Fc1ccc(-c2nc[nH]c2-c2ccncc2)cc1 [SB-217360]	0	2	10	0	0	0	12	4	0	30
O=c1cc(N2CCOCC2)nc2n(Cc3ccccc3F)ccn12 [GSK2297428]	0	0	0	0	0	0	100	0	0	69
COc1cccc(C2=C(Nc3cc(Cl)c(O)c(Cl)c3)C(=O)NC2=O)c1 [SB-390767]	0	0	0	1	15	0	0	0	0	0
CS(=O)(=O)CCNCc1nc(-c2ccc3ncnc(Nc4ccc(OCc5ccccc5)c(Cl)c4)c3c2)cs1.Cl [GW582764]	0	0	10	8	21	0	0	0	0	0
Cc1c(Cn2c3ccccc3n3c(=O)cc(N4CCOCC4)nc23)cccc1C(F)(F)F [GSK2306394]	2	0	11	8	0	0	0	0	0	0
COc1ccc(Nc2nccc(NCCNC(=O)Nc3cc(C)ccc3C)n2)cc1 [GSK1379899]	0	3	16	26	15	0	0	0	0	9
Cn1cncc1-c1cc2c(Nc3ccc(OCc4ccccc4)cc3)ncnc2cn1 [GW281179]	0	0	1	0	24	0	0	0	0	11
Nc1nccc(-c2c(-c3ccc(F)cc3)ncn2C2CCN(Cc3ccccc3)CC2)n1 [SB-219980]	19	16	10	73	0	0	5	1	0	1
COC(=O)c1cccc(NC(=O)NC2CCN(c3ccnc(Nc4ccc(OC)cc4)n3)C2)c1 (stereo not shown) [GSK1379746]	0	0	0	0	14	0	0	0	4	0
COc1ccc(Nc2nccc(N3CCC(NC(=O)C(C)c4ccc(Cl)cc4)C3)n2)cc1 (stereo not shown) [GSK1379735]	0	11	4	0	32	0	0	0	12	0
Cc1nccc(-c2c(-c3ccc(F)cc3)ncn2CCCN2CCOCC2)n1.Cl [SB-282975]	0	1	30	37	0	4	0	4	7	45
Nc1ncnc2occ(-c3ccc4c(c3)CCN4C(=O)Cc3cc(F)ccc3F)c12 [GSK2645446]	0	35	0	11	11	0	0	0	0	0
Cl.Cl.Cl.N#Cc1ccc(CCNc2nccc(-c3cccc(CN4CCNCC4)c3)n2)cc1 [GSK2137462]	0	8	21	4	0	0	0	6	25	0
COC(=O)c1cccc(NC(=O)NC2CCN(c3ccnc(Nc4ccc(F)cc4)n3)C2)c1 (stereo not shown) [GSK1379725]	0	0	1	0	15	0	0	0	42	0
CC(=O)c1c(C)c2cnc(Nc3ccn(C)n3)nc2n(C2CCCC2)c1=O	0	24	0	0	0	0	0	0	12	0
CCn1c(-c2c(N)noc2C)nc2cnccc21 [SB-737856]	0	2	10	0	19	0	0	0	0	0
Cc1cccc2c(-c3ccncn3)c(-c3ccc(F)cc3)nn12 [GW515532]	0	12	7	0	8	0	0	0	5	0
